Measurements taken from PubChem BioAssay (Tox21).
Records with an inconclusive call do not appear. Calls of active or inactive are those of the source. The call rests on the fitted dose curve; in most records, active means well fitted cell-killing curve with a large enough effect in the repeat runs; inconclusive means weak or mixed curves, or effect the other way; inactive means flat fitted curve, though single readings scatter.

Assay: qHTS assay to identify small molecule antagonists of the retinoid acid receptor (RAR) signaling pathway - cell viability counter screen (AID 1159551); further: nearly all actives have a fitted effect of over 35% in size
Settings: C3RL4 cells viability, ATP luminescence (CellTiter-Glo), 6 h; series mostly up to 92.4 µM
Source text: U.S. Tox21 Program National Center for Advancing Translational Sciences [NCATS] NIH Chemical Genomics Center [NCGC] U.S. Environmental Protection Agency [EPA] National Institutes of Environmental Health Sciences [NIEHS] National Toxicology Program [NTP] U.S. Food and Drug Administration [FDA] Tox21 Assay Overview: All-trans Retinoic acid (atRA) is the potent natural metabolite of retinol and plays an important role in normal embryonic development and maintenance of cellular phenotype in adult animals. atRA is the activating ligand for the retinoic acid receptors (RARs) which form heterodimers with retinoid X receptors (RXRs) on the retinoic acid response element (RARE). Through activation of the RAR/RXRs nuclear receptors, atRA regulates the transcription of a large number of protein-coding genes and regulatory RNAs. Intracellular levels of atRA are controlled by the retinol signaling pathway (RSP) that regulates the biosynthesis and catabolism of atRA to maintain physiological levels. Chemicals that interfere with the RSP can cause abnormal intracellular levels of atRA and therefore are potential developmental toxicants. To assess compounds for the potential adverse effect on embryonic development through interfering with retinol signaling, a cell-based RARE luciferase reporter gene assay was used. C3RL4 cell line (OARSA/CFSAN/FDA, Laurel, MD) was used to screen Tox21 10K compound library for identifying inhibitors of the RSP. Also cytotoxicity was assessed by determining the viability of cells based on the quantitation of ATP.
Tox21 Assay Protocol Summary: C3RL4 cells were seeded at 1,000/well in 4 uL of assay medium into white solid 1,536-well tissue culture plates (Greiner Bio-One North America Inc. Monroe, NC) using a Multidrop Combi (Thermo Scientific, Waltham, MA) dispenser. After incubation at 37 C and 5% CO2 for an overnight, 23 nL of compounds dissolved in DMSO, positive control or DMSO only were transferred by a Pintool station (Kalypsys, San Diego, CA). One ul of 1 uM (final concentration) of Retinol was added right after the compound addition by using a Flying Reagent Dispenser (FRD) (Aurora Discovery, San Diego, CA). After 6 hr incubation at 37 C and 5% CO2, 5 uL of CellTiter-Glo reagent (Promega Corporation, Madison, WI) was added to each assay plate using an FRD. Luminescence was quantified on a ViewLux plate reader (PerkinElmer, Waltham, MA) after 30 min incubation at room temperature.

Compound | outcome
Cc1cc(O)ccc1Cl | inactive
ClC(Cl)c1ccccc1 | inactive
CC(C)(C)C(=O)CCl | inactive
COc1cc(-c2ccc(N)c(OC)c2)ccc1N | inactive
Cc1cccc(C)c1NC(=O)CN1CCCC1=O | inactive
Cc1ccc(N)cc1 | inactive
CCCOC(=O)c1ccccc1C(=O)OCCC | inactive
CC(=O)C1CCOC1=O (stereo not given) | inactive
O=C/C=C/c1ccccc1 | inactive
Nc1ccc(N)cc1 | inactive
CC(C)c1cccc(C(C)C)c1O | inactive
CNC(=O)O/N=C/C(C)(C)S(C)(=O)=O | inactive
O=[N+]([O-])c1cc([As](=O)(O)O)ccc1O | inactive
CCSC(=O)N1CCCCCC1 | inactive
O=P1(NCCCl)OCCCN1CCCl (stereo not given) | inactive
Nc1ncc([N+](=O)[O-])s1 | inactive
ClCCOCCCl | inactive
C=CC#N | inactive
Cl[C@H]1OCCO[C@@H]1Cl | inactive
Cl/C=C/Cl | inactive

Compound | outcome
COC(C)(C)CCCC(C)C/C=C/C(C)=C/C(=O)OC(C)C (stereo not given) | inactive
CCOc1ccc(N)cc1 | inactive
Nc1nc(N)nc(NC2CC2)n1 | inactive
CCOC(=O)CC(SP(=O)(OC)OC)C(=O)OCC (stereo not given) | inactive
O=C(O)c1cc(Oc2ccc(C(F)(F)F)cc2Cl)ccc1[N+](=O)[O-] | inactive
Sc1ccccc1 | inactive
Cc1cc(Cl)ccc1OC(C)C(=O)O (stereo not given) | inactive
CCOP(=S)(OCC)Oc1ccc([N+](=O)[O-])cc1 | inactive
CC12CC1(C)C(=O)N(c1cc(Cl)cc(Cl)c1)C2=O (stereo not given) | inactive
CCOP(=S)(OCC)Oc1cc(C)nc(C(C)C)n1 | inactive
COc1nc(NC(C)C)nc(NC(C)C)n1 | inactive
Cc1ccc(N=C=O)cc1N=C=O | inactive
C=CC(=O)OCC(CC)CCCC (stereo not given) | inactive
O=C(O)Cc1ccccc1 | inactive
O=C(O)C(Br)Br | inactive
C/C=C/c1ccc2c(c1)OCO2 | inactive
CNC(=O)O/N=C/C(C)(C)SC | inactive
CN(C)CCC#N | inactive
COP(=S)(OC)SCN1C(=O)c2ccccc2C1=O | inactive
OCCCCO | inactive
